From PubChem BioAssay (EPA / NIEHS) come the findings set out here.

The target in experiment [1] is human Protein Tyrosine Phosphatase Non-receptor Type 6 (PTPN6), PTPN6 (gene 5777) (UniProt P29350). In words: NVS_ENZ_hPTPN6: NovaScreen (NVS) Enzymatic Assay for human Protein Tyrosine Phosphatase Non-receptor Type 6 (PTPN6) (AID 2283210). Summed up:
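Recombinant human PTPN6 from SF9 cells, enzyme activity followed by fluorescence after mobility-shift separation of substrate and product at 1.33 h. Chemicals first tested at a single 25 uM in duplicate, then confirmed across concentration series; loss of signal relative to DMSO.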

The target of experiment [2] is human Protein Tyrosine Phosphatase Receptor Type B (PTPRB), PTPRB (gene 5787) (UniProt P23467). Put plainly: NVS_ENZ_hPTPRB: NovaScreen (NVS) Enzymatic Assay for human Protein Tyrosine Phosphatase Receptor Type B (PTPRB) (AID 2283211). Summed up:
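Recombinant human PTPRB with a fluorescent substrate, product separated by electrophoretic mobility shift; read 1 h after dosing. Primary screen in duplicate at 25 uM; actives then retested in concentration series; loss of signal versus DMSO.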

Experiment [3] has as its target human Protein Tyrosine Phosphatase Receptor Type F (PTPRF), PTPRF (gene 5792) (UniProt P10586). In words: NVS_ENZ_hPTPRF: NovaScreen (NVS) Enzymatic Assay for human Protein Tyrosine Phosphatase Receptor Type F (PTPRF) (AID 2283213). Put shortly:
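Cell-free fluorescence enzyme assay with recombinant protein and substrate; product separated by electrophoretic mobility shift. Read 1 h after dosing, single 25 uM duplicate screen, then concentration-response up to 50 uM; loss of signal vs DMSO.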

Experiment [4] concerns the target human Protein Tyrosine Phosphatase Receptor Type M (PTPRM), PTPRM (gene 5797) (UniProt P28827). In words: NVS_ENZ_hPTPRM: NovaScreen (NVS) Enzymatic Assay for human Protein Tyrosine Phosphatase Receptor Type M (PTPRM) (AID 2283215). As to the method:
(§1) NVS_ENZ_hPTPRM is a biochemical, single-readout assay that uses extracted gene-proteins in a cell-free assay. Measurements were taken 1.33 hours after chemical dosing in a 384-well plate.NVS_ENZ_hPTPRM is one of one assay component(s) measured or calculated from the NVS_ENZ_hPTPRM assay. It is designed to make measurements of enzyme activity, a form of enzyme reporter, as detected with fluorescence intensity signals by Fluorescence and electrophoretic mobility shift technology.Data from the assay component NVS_ENZ_hPTPRM was analyzed into 1 assay endpoint. This assay endpoint, NVS_ENZ_hPTPRM, was analyzed in the positive analysis fitting direction relative to DMSO as the negative control and baseline of activity. Using a type of enzyme reporter, loss-of-signal activity can be used to understand changes in the enzymatic activity as they relate to the gene PTPRM. Furthermore, this assay endpoint can be referred to as a primary readout, because this assay has produced multiple assay endpoints where this one serves a enzymatic activity function. To generalize the intended target to other relatable targets, this assay endpoint is annotated to the phosphatase intended target family, where the subfamily is receptor tyrosine phosphatase.
Binding assays used specific radioligands (tritiated, iodinated) with non-radioactive competitive displacement ligands in agonist or antagonist protocols (as indicated) and various reference compounds and inhibitors to titrate specific binding to receptors and transporters. Most enzyme assays (CYPs, kinases, phosphatases, proteases, HDACs) used recombinant protein and specific substrates (fluorescence mostly, some colorimetric and radioactive) and inhibitors, followed by a biochemical separation of substrate and product. All assays for the biochemical HTS were initially run in duplicate at a single concentration (10 uM for CYP450 assays and 25 uM for all others). […] Each assay was run with positive and negative controls, and concurrent controls on every plate. The follow-up (secondary) screen tested active chemical-pairs in concentration series, as well as a few additional assays not tested in the primary screen, some selected negative inactives, and several cases re-run in the concentration series for confirmatory purposes.

Experiment [5] concerns the target human Sirtuin 1 (SIRT1), SIRT1 (gene 23411) (UniProt Q96EB6). In words: NVS_ENZ_hSIRT1: NovaScreen (NVS) Enzymatic Assay for human Sirtuin 1 (SIRT1) (AID 2283219). Put shortly: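 Cell-free recombinant SIRT1 with a fluorescent substrate; substrate and product separated by electrophoretic mobility shift and read by fluorescence intensity, 1 h after dosing. Primary screen at 25 uM in duplicate; hits re-run in concentration-response up to 50 uM, relative to DMSO.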

Experiment [6] concerns the target human Raf-1 Proto-Oncogene, serine/threonine Kinase (RAF1), RAF1 (gene 5894) (UniProt P04049). In words: NVS_ENZ_hRAF1: NovaScreen (NVS) Enzymatic Assay for human Raf-1 Proto-Oncogene, serine/threonine Kinase (RAF1) (AID 2283216). Put shortly: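 Single-point screening at 25 uM (duplicate), followed by singleton concentration-response to 50 uM maximum for chemicals exceeding threshold. Enzyme activity from fluorescent substrate-product mobility-shift separation after 1 h, relative to DMSO.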

The target of experiment [7] is human Protein Tyrosine Phosphatase Receptor Type C (PTPRC), PTPRC (gene 5788) (UniProt P08575). In words: NVS_ENZ_hPTPRC: NovaScreen (NVS) Enzymatic Assay for human Protein Tyrosine Phosphatase Receptor Type C (PTPRC) (AID 2283212). As to the method:
NVS_ENZ_hPTPRC is a biochemical, single-readout assay that uses extracted gene-proteins from yeast cells in a cell-free assay. Measurements were taken 1 hour after chemical dosing in a 96-well plate.NVS_ENZ_hPTPRC is one of one assay component(s) measured or calculated from the NVS_ENZ_hPTPRC assay. It is designed to make measurements of enzyme activity, a form of enzyme reporter, as detected with absorbance signals by Colorimetric technology.Data from the assay component NVS_ENZ_hPTPRC was analyzed into 1 assay endpoint. This assay endpoint, NVS_ENZ_hPTPRC, was analyzed in the positive analysis fitting direction relative to DMSO as the negative control and baseline of activity. […] Furthermore, this assay endpoint can be referred to as a primary readout, because this assay has produced multiple assay endpoints where this one serves a enzymatic activity function. […]
Binding assays used specific radioligands (tritiated, iodinated) with non-radioactive competitive displacement ligands in agonist or antagonist protocols (as indicated) and various reference compounds and inhibitors to titrate specific binding to receptors and transporters. Most enzyme assays (CYPs, kinases, phosphatases, proteases, HDACs) used recombinant protein and specific substrates (fluorescence mostly, some colorimetric and radioactive) and inhibitors, followed by a biochemical separation of substrate and product. […]

The target in experiment [8] is human Rho Associated Coiled-coil Containing Protein Kinase 1 (ROCK1), ROCK1 (gene 6093) (UniProt Q13464). In words: NVS_ENZ_hROCK1: NovaScreen (NVS) Enzymatic Assay for human Rho Associated Coiled-coil Containing Protein Kinase 1 (ROCK1) (AID 2283214). Put shortly:
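Compounds first run in duplicate at 25 uM against recombinant human ROCK1, then followed in concentration series. Kinase activity was read 1 h post-dosing by fluorescence with mobility-shift separation, as signal loss relative to DMSO.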

For experiment [9], the target named is human Sirtuin 2 (SIRT2), SIRT2 (gene 22933) (UniProt Q8IXJ6). In words: NVS_ENZ_hSIRT2: NovaScreen (NVS) Enzymatic Assay for human Sirtuin 2 (SIRT2) (AID 2283217). The protocol:
NVS_ENZ_hSIRT2 is a biochemical, single-readout assay that uses extracted gene-proteins in a cell-free assay. Measurements were taken 1 hour after chemical dosing in a 384-well plate.NVS_ENZ_hSIRT2 is one of one assay component(s) measured or calculated from the NVS_ENZ_hSIRT2 assay. It is designed to make measurements of enzyme activity, a form of enzyme reporter, as detected with fluorescence intensity signals by Fluorescence and electrophoretic mobility shift technology.Data from the assay component NVS_ENZ_hSIRT2 was analyzed into 1 assay endpoint. This assay endpoint, NVS_ENZ_hSIRT2, was analyzed in the positive analysis fitting direction relative to DMSO as the negative control and baseline of activity. Using a type of enzyme reporter, loss-of-signal activity can be used to understand changes in the enzymatic activity as they relate to the gene SIRT2. Furthermore, this assay endpoint can be referred to as a primary readout, because this assay has produced multiple assay endpoints where this one serves a enzymatic activity function. To generalize the intended target to other relatable targets, this assay endpoint is annotated to the hydrolase intended target family, where the subfamily is protein deacetylase.
(§2) Binding assays used specific radioligands (tritiated, iodinated) with non-radioactive competitive displacement ligands in agonist or antagonist protocols (as indicated) and various reference compounds and inhibitors to titrate specific binding to receptors and transporters. Most enzyme assays (CYPs, kinases, phosphatases, proteases, HDACs) used recombinant protein and specific substrates (fluorescence mostly, some colorimetric and radioactive) and inhibitors, followed by a biochemical separation of substrate and product. All assays for the biochemical HTS were initially run in duplicate at a single concentration (10 uM for CYP450 assays and 25 uM for all others). Assay-chemical combinations meeting a pre-defined threshold (e.g., 30% inhibition and other criteria defined below) were then run in singleton concentration-response format with maximum concentration of 20 uM for CYPs and 50 uM for all others. Each assay was run with positive and negative controls, and concurrent controls on every plate. The follow-up (secondary) screen tested active chemical-pairs in concentration series, as well as a few additional assays not tested in the primary screen, some selected negative inactives, and several cases re-run in the concentration series for confirmatory purposes.

Experiment [10] deals with human Protein Tyrosine Phosphatase Non-receptor Type 9 (PTPN9), PTPN9 (gene 5780) (UniProt P43378). Put plainly: NVS_ENZ_hPTPN9: NovaScreen (NVS) Enzymatic Assay for human Protein Tyrosine Phosphatase Non-receptor Type 9 (PTPN9) (AID 2283209). As to the method:
as §1, with “NVS_ENZ_hPTPN9” for “NVS_ENZ_hPTPRM”, “gene-proteins from SF9” for “gene-proteins”, “plate.NVS_ENZ_hPTPN9” for “plate.NVS_ENZ_hPTPRM”, “NVS_ENZ_hPTPN9,” for “NVS_ENZ_hPTPRM,”, “PTPN9.” for “PTPRM.”, “non-receptor” for “receptor”
as §2

Values joined by “and” are separate entries in the source; they are usually repeats but may differ in a detail not shown here. Equal values may be shown once. Records with an inconclusive call do not appear. Some compounds were tested as several samples or in several runs, with calls that do not always agree. Active and inactive are the calls of the source. The calls were made as follows: active = hit-call score of the fitted dose curve at least 0.9, where 1 is the maximum; inconclusive = response in the unintended direction; inactive = score below 0.9.

Sequence of human Protein Tyrosine Phosphatase Non-receptor Type 9 (PTPN9), PTPN9 (gene 5780) (P43378 whole entry, looked up): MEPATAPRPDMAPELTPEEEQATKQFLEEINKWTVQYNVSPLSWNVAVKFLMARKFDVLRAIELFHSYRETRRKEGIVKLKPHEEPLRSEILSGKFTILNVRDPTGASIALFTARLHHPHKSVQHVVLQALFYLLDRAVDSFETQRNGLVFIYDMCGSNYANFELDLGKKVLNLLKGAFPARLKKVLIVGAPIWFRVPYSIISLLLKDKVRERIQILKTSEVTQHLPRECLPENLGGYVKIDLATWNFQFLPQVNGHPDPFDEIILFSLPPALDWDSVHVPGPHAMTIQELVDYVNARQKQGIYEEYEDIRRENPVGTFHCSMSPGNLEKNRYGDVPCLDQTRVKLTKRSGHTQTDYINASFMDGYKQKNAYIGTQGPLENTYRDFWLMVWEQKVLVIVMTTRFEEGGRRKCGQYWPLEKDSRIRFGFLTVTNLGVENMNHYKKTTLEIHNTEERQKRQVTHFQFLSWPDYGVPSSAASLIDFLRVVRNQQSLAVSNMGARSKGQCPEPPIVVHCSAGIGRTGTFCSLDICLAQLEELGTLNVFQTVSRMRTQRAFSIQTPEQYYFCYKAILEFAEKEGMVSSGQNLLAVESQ
Sequence of human Protein Tyrosine Phosphatase Receptor Type F (PTPRF), PTPRF (gene 5792) (P10586 whole entry, looked up): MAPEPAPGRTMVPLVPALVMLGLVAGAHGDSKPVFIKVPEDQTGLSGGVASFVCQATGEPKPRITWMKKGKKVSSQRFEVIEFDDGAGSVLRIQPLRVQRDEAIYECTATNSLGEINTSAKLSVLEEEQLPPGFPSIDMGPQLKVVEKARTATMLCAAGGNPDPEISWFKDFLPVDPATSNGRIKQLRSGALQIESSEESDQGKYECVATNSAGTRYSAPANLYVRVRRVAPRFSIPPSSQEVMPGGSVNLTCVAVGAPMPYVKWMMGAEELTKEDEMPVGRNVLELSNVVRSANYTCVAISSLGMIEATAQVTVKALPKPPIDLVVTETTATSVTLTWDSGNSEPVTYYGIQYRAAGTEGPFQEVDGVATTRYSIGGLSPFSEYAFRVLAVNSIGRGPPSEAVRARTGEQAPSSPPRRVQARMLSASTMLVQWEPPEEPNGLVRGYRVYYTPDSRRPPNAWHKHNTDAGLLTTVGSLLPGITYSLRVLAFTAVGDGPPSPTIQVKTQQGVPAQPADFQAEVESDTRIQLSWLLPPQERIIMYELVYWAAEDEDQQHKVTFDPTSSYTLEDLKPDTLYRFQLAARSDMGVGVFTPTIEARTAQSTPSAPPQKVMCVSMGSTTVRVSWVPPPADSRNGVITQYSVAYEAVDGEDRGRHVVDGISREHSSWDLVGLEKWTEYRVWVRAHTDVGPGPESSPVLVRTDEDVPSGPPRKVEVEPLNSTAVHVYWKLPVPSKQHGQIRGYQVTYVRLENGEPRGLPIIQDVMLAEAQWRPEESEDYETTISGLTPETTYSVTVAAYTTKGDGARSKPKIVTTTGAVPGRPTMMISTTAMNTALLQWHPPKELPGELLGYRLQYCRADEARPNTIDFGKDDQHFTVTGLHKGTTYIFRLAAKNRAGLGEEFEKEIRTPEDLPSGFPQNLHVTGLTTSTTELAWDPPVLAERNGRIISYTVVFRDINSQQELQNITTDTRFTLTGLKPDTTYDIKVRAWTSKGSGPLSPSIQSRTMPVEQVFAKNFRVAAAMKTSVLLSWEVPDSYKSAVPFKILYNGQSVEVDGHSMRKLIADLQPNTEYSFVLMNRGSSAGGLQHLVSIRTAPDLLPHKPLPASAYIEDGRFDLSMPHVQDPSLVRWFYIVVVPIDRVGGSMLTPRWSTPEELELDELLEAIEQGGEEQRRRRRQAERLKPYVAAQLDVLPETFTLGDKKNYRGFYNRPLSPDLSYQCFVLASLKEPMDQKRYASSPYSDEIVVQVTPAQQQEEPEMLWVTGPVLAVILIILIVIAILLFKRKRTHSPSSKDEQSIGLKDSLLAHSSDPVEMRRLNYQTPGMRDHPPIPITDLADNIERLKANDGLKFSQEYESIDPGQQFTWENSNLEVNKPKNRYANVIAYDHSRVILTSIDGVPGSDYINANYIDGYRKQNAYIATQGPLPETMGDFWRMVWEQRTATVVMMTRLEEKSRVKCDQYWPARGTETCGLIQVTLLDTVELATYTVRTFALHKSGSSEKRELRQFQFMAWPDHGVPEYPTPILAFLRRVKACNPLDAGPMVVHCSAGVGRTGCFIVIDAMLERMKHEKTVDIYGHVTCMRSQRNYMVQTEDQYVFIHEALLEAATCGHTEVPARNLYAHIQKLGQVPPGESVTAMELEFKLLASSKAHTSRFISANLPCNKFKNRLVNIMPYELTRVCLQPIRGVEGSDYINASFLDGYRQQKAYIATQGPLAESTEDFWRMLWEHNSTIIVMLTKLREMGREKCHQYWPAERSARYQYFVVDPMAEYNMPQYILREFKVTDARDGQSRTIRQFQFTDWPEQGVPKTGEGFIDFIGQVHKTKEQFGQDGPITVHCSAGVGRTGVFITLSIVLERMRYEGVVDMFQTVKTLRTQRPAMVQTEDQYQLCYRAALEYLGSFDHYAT
Sequence of human Protein Tyrosine Phosphatase Non-receptor Type 6 (PTPN6), PTPN6 (gene 5777) (P29350 whole entry, looked up): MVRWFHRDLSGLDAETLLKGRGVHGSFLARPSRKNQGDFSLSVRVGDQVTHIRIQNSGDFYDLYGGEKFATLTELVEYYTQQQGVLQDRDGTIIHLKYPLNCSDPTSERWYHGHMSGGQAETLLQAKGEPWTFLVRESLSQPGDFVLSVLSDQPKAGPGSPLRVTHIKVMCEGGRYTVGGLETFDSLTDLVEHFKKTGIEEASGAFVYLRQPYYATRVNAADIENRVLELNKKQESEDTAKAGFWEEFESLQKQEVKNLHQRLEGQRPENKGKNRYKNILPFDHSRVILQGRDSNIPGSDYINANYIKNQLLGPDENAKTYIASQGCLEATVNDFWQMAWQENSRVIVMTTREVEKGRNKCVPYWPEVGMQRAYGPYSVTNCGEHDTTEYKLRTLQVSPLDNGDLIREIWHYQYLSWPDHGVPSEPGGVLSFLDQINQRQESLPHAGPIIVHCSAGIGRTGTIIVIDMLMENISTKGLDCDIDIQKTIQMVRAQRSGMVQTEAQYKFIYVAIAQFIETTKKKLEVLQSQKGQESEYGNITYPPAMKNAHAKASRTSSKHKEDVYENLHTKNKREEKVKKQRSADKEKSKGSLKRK
Sequence of human Protein Tyrosine Phosphatase Receptor Type M (PTPRM), PTPRM (gene 5797) (P28827 whole entry, looked up): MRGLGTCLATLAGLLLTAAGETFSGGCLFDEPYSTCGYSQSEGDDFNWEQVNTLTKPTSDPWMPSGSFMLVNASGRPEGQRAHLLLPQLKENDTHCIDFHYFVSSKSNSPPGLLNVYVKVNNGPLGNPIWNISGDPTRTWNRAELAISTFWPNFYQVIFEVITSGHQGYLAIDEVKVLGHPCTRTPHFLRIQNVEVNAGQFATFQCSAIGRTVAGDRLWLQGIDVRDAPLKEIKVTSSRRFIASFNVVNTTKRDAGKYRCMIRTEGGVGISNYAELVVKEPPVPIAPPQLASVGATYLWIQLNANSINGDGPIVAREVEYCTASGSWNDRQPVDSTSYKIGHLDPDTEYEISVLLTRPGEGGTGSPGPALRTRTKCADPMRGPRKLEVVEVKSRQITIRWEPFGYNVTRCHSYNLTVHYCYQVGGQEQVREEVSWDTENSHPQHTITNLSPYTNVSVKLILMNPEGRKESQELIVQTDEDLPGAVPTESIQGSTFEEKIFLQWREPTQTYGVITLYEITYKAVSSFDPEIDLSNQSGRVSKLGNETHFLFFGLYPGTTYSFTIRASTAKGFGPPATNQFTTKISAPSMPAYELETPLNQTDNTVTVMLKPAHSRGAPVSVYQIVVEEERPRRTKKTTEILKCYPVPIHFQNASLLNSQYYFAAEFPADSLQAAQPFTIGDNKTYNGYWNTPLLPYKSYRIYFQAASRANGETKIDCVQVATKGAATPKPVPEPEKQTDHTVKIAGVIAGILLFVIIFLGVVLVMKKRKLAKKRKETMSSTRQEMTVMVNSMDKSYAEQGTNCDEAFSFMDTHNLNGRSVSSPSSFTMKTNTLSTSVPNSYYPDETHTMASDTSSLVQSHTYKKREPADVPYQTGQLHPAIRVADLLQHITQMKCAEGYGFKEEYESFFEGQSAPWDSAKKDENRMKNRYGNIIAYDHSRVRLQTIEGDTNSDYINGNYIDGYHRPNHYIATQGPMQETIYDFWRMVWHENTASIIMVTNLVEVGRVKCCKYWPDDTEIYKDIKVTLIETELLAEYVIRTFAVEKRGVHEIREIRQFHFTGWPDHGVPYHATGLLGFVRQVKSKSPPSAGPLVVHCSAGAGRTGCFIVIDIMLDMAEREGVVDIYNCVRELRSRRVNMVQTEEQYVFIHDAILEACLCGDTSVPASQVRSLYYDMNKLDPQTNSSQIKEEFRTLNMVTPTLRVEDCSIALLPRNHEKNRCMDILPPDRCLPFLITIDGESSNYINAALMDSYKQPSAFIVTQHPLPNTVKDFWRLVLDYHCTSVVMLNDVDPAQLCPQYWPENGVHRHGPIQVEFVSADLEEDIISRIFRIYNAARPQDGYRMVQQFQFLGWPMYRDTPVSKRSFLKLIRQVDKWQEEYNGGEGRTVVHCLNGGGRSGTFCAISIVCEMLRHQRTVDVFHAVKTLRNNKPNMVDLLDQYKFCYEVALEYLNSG
Sequence of human Sirtuin 2 (SIRT2), SIRT2 (gene 22933) (Q8IXJ6 whole entry, looked up): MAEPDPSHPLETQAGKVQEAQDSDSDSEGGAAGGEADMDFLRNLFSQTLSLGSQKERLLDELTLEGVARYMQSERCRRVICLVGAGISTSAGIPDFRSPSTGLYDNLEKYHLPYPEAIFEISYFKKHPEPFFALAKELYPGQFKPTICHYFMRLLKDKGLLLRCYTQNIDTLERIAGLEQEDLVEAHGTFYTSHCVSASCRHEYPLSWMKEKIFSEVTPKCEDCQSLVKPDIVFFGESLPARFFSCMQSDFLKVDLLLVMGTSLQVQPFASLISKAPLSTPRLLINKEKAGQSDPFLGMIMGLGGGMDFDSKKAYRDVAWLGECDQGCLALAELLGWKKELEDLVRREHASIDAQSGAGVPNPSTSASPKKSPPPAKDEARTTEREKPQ

`CNC(=O)CSP(=S)(OC)OC`: the call in experiment [1], in [2] and in [3] was inactive.

As for `N#Cc1c(Cl)c(Cl)c(Cl)c(C#N)c1Cl`, the outcome in experiment [4] and in experiment [5] was inactive.

`CCS(=O)(=O)c1cccnc1S(=O)(=O)NC(=O)Nc1nc(OC)cc(OC)n1`: the molecule was classed as inactive in experiment [3], in experiment [4] and in experiment [6].

For the molecule `Oc1cc(Cl)ccc1Oc1ccc(Cl)cc1Cl`, the molecule was classed as inactive in experiment [2].

Take `O=S(=O)(O)C(F)(F)C(F)(F)C(F)(F)C(F)(F)C(F)(F)C(F)(F)C(F)(F)C(F)(F)F`: the AC50 was 34.8 µM (active) in experiment [1]; 18.7 µM (active) and 37.6 µM (active) in experiment [2]; 17.1 µM (active) and 15.2 µM (active) in experiment [7]; 14.8 µM (active) and 13.1 µM (active) in experiment [3]; 39 µM (active) in [8]; 23.6 µM (active) and 43 µM (active) in experiment [4]. In addition, the AC50 in [6] was 33.2 µM (active) and 24.5 µM (active); in [9] it was 6.66 µM (active). Moreover, the call in experiment [7] was inactive.

For `ClC1C(Cl)C(Cl)C(Cl)C(Cl)C1Cl` (configuration not stated), the molecule was called inactive in experiment [5].

On to `O=C(O)C(F)(F)C(F)(F)C(F)(F)C(F)(F)C(F)(F)C(F)(F)C(F)(F)F`, for which the result in [2] and in [4] was inactive.

Turning to `CC[C@H](C)[C@H]1O[C@]2(C=C[C@@H]1C)C[C@@H]1C[C@@H](C/C=C(\C)[C@@H](O[C@H]3C[C@H](OC)[C@@H](O[C@H]4C[C@H](OC)[C@@H](O)[C@H](C)O4)[C@H](C)O3)[C@@H](C)/C=C/C=C3\CO[C@@H]4[C@H](O)C(C)=C[C@@H](C(=O)O1)[C@]34O)O2` (tested in a mixture with another compound), the AC50 in [4] was 45.3 µM (active); in [5], 17.2 µM (active).

As for `COC(=O)c1ccccc1S(=O)(=O)NC(=O)Nc1nc(C)nc(OC)n1`, in experiment [2], the call was inactive.

In the case of `CCC(C)(C)C(=O)OC1=C(c2ccc(Cl)cc2Cl)C(=O)OC12CCCCC2`, in [4], the outcome was inactive. Further, the half-maximal activity concentration (AC50) in experiment [9] is 18.9 µM (active).

On to `CC(C)(C)C(O)C(Oc1ccc(Cl)cc1)n1cncn1` (configuration not stated), for which the molecule was called inactive in experiment [10] and in experiment [1].

As for `CCOc1nc(NC)nc(NC(=O)NS(=O)(=O)c2ccccc2C(=O)OC)n1`, in experiment [6], the result was inactive.

Take `Oc1ccc(Cl)cc1Cc1ccccc1`: the outcome in experiment [6] was inactive. For the same molecule, the AC50 in experiment [9] is 3.4 µM (active) and 9.3 µM (active).

With `CCCN(CCOc1c(Cl)cc(Cl)cc1Cl)C(=O)n1ccnc1`, in [9], the AC50 is 10.8 µM (active).

With `Cc1cc(C)nc(NC(=O)NS(=O)(=O)c2ccccc2C(=O)OC2COC2)n1`, the AC50 in experiment [10] was 36.7 µM (active). Further, in experiment [4], the result was inactive.

Turning to `CCC(C)Nc1c([N+](=O)[O-])cc(C(C)(C)C)cc1[N+](=O)[O-]` (configuration not stated), the call in experiment [6] and in experiment [5] was inactive.

Turning to `CNC(=O)/C=C(\C)OP(=O)(OC)OC`, the molecule was classed as inactive in experiment [6].

With `COC(=O)c1ccccc1S(=O)(=O)NC(=O)N(C)c1nc(C)nc(OC)n1`, in experiment [10], the call was inactive.

As to `O=[N+]([O-])c1c(Cl)c(Cl)c(Cl)c(Cl)c1Cl`, in experiment [3], the call was inactive.

Take `CN1CSC(=S)N(C)C1`: the molecule was called inactive in [10]. Also, the AC50 in [3] was 10.1 µM (active); in experiment [4], 25 µM (active).
